Growth inhibition data for eight compounds are collected here from PubChem BioAssay (NCI).

This is part of a sample that, as a whole, favours compounds with a hit. Of some 79,000 tested, about 15% had one in any assay. A number with no mark means an inactive call. Activity calls are given as the source filed them. Cut-off read from the data, not from the text of the source: active = growth inhibition above about 70%; inactive = the rest.

The experiment in a line: NCI Yeast Anticancer Drug Screen. Data for the mgt1 strain (AID 153). Conditions: S. cerevisiae mgt1 mutant growth inhibition, active compounds read high. The procedure:
Growth inhibition of yeast strains with defined genetic alterations is measured as a screen for potential anti-cancer activity. Selected strains with alterations in DNA damage repair or cell cycle control were exposed to compounds and growth inhibition was measured relative to vehicle treated controls. The strain used in this assay is mgt1

Consider `Cn1c(=O)c2ccccc2c2ccccc21`, for which the growth inhibition is -1% (at 1.2 µM); -3% (at 3.7 µM); -1% (at 11.0 µM); 35% (at 33.0 µM); 51% (at 100.0 µM).
For `CCCCCCCCCCCC1=C(O)C(=O)C=C(O)C1=O`, the growth inhibition is -3% (at 1.2 µM); -5% (at 3.7 µM); 22% (at 11.0 µM); 89% (active) (at 33.0 µM); 91% (active) (at 100.0 µM).
Regarding `CC(=O)OC1CCC2(C)C(=CCC3C4CCC5(OC6CC(C)CN(C(C)=O)C6C5C)C(C)=C4C(=O)C32)C1` (stereo not given), the growth inhibition by setting is: (at 1.2 µM) -26%; (at 3.7 µM) -30%; (at 11.0 µM) 61%; (at 33.0 µM) 97% (active); (at 100.0 µM) 96% (active).
Turning to `C=C(CN(C)C)C(=O)c1cc(C)ccc1C`, the growth inhibition runs as follows: (at 1.2 µM) 2%; (at 3.7 µM) 19%; (at 11.0 µM) 80% (active); (at 33.0 µM) 99% (active); (at 100.0 µM) 99% (active).
Turning to `O=C(CCCN1CCC2(CC1)CC(=O)N(N1CCCCCC1)C2=O)c1ccc(F)cc1`, the growth inhibition reads like this: (at 1.2 µM) 32%; (at 3.7 µM) 45%; (at 11.0 µM) 67%; (at 33.0 µM) 75% (active); (at 100.0 µM) 89% (active).
In the case of `c1ccc(-c2nc3cccnc3s2)cc1`, the growth inhibition (at 1.2 µM) was 1%; the growth inhibition (at 3.7 µM) is -2%; the growth inhibition (at 11.0 µM) is -1%; the growth inhibition (at 33.0 µM) was -10%; the growth inhibition (at 100.0 µM) is -11%.
For `CCc1ccc(NS(=O)(=O)c2ccccc2)c([N+](=O)[O-])c1`, the growth inhibition was 0% (at 1.2 µM); 0% (at 3.7 µM); 3% (at 11.0 µM); 22% (at 33.0 µM); 74% (active) (at 100.0 µM).
In the case of `CC(C)C1=CC2=C[C@H](O)[C@H]3C(C)(C)CCC[C@]3(C)C2=C(O)C1=O`, the growth inhibition runs as follows: (at 1.2 µM) -3%; (at 3.7 µM) -7%; (at 11.0 µM) 99% (active); (at 33.0 µM) 99% (active); (at 100.0 µM) 95% (active).
